Source: PubChem BioAssay (EPA / NIEHS)
The source made the active and inactive calls. How the source made its calls: active means hit-call score of the fitted dose curve at least 0.9, where 1 is the maximum; inactive means score below 0.9.

experiment: APR_HepG2_StressKinase_1hr: Apredica 1-hour HepG2 Assay for Stress Kinase (AID 2282906); details: HepG2 stress kinase (phospho-c-Jun) imaging, actives raise or lower the signal
Method: APR_HepG2_1hr is a cell-based, multiplexed-readout assay that uses HepG2, a human liver cell line, with measurements taken at 1 hour after chemical dosing in a 384-well plate.APR_HepG2_StressKinase_1hr is one of 10 assay component(s) measured or calculated from the APR_HepG2_1hr assay. It is designed to make measurements of enzyme activity, a form of enzyme reporter, as detected with fluorescence intensity signals by HCS Fluorescent Imaging technology.Data from the assay component APR_HepG2_StressKinase_1hr was analyzed into 1 assay endpoint. This assay endpoint, APR_HepG2_StressKinase_1hr, was analyzed with bidirectional fitting relative to DMSO as the negative control and baseline of activity. Using a type of enzyme reporter, measures of protein for gain or loss-of-signal activity can be used to understand the signaling at the pathway-level as they relate to the gene . Furthermore, this assay endpoint can be referred to as a primary readout, because this assay has produced multiple assay endpoints where this one serves a signaling function. To generalize the intended target to other relatable targets, this assay endpoint is annotated to the cell cycle intended target family, where the subfamily is stress response.
Cells were treated with dimethyl sulfoxide (DMSO) as a solvent control at a final concentration of 0.5% v/v or with compounds in DMSO with a resulting final DMSO concentration of 0.5% v/v. Compound treatment was done at concentrations of 0.39, 0.78, 1.56, 3.12, 6.24, 12.5, 25, 50, 100, and 200 uM in duplicate on each plate. Cells were treated with compounds for 1, 24, or 72 hr. Carbonyl […] m-chloro-phenylhydrazone (CCCP) and taxol were used as positive controls for mitochondrial function and cytoskeletal stability, respectively; DMSO served as the negative control for this experiment. Cells were fixed by the direct addition of 50 uL formaldehyde in Hank's Balanced Salt Solution (HBSS) to a final concentration of 3.7%. After incubation in the fixation medium for 30 min at room temperature (293-298 K), cells were rinsed twice with HBSS and treated with cell permeabilization buffer (16 uL of 0.5% Triton X-100) for 10 min at room temperature (293-298 K) before labeling. For mitochondrial membrane potential and mitochondrial measurements, pre-fixed cells were incubated with 50 uL of MitoTracker Red CMXRos (Invitrogen) at a concentration of 250 nM for 30 min before fixation. In the remaining cases, post-fixed cells were labeled by incubation with a multiplexed mixture of primary antibodies in HBSS for 60 min at room temperature (293-298 K) to detect immunoreactivity of c-Jun (1:500), phospho-histone H3 (1:100), phospho-histone H2A.x (1:200), p53 (1:400), alpha-tubulin (1:200) and Hoechst 33342 (2 ug/mL). Cells were labeled for multiplexed imaging on two separate plates: a) Hoechst 33342, MitoTracker Red, phospho-histone H3, and alpha-tubulin, and b) Hoechst 33342, phospho-histone H2A.x, and c-Jun. A final rinse with HBSS (50 uL) was performed before analysis. The primary and secondary antibodies for the proteins were phospho-histone H3 (rabbit anti-phospho-histone H3 and FITC-donkey anti-rabbit IgG), phospho-histone H2A.x (mouse anti-phospho-histone H2A.x and FITC-donkey anti-mouse IgG), c-Jun (rabbit anti-phospho-c-Jun and Cy3-donkey anti-rabbit IgG), p53 (sheep anti-p53 and Cy5-donkey anti-sheep IgG), alpha-tubulin (mouse anti-alpha-tubulin and Cy5-donkey anti-mouse IgG). These antibodies are available as the CellCiphr HepG2 assay kit (Millipore).Digital images of each well were captured using a Cellomics ArrayScan VTI (Thermo Scientific Cellomics) (0.8 NA objective, 0.63x optical coupler, and XF-93 filter set) at 20x magnification. The images were acquired using the autofocus feature of the ArrayScan instrument, which entails the following steps. First, the camera focuses on channel 1 (Hoechst 33342), where nuclei are identified. Second, a Z offset of 1 um is used for capturing mitochondria (MitoTracker Red). […]

| Structure (SMILES) | outcome | AC50 |
| --- | --- | --- |
| CCOC(=O)C(Cl)Cc1cc(-n2nc(C)n(C(F)F)c2=O)c(F)cc1Cl (stereo not given) | inactive | – |
| CNC(=O)ON=CC(C)(C)SC | inactive | – |
| COc1ccc(C(c2ccc(OC)cc2)C(Cl)(Cl)Cl)cc1 | inactive | – |
| COc1nc(C)nc(NC(=O)NS(=O)(=O)c2ccccc2Cl)n1 | inactive | – |
| CC(C)C1(C)N=C(c2nc3ccccc3cc2C(=O)O)NC1=O (stereo not given) | inactive | – |
| COC(=O)N(OC)c1ccccc1COc1ccn(-c2ccc(Cl)cc2)n1 | inactive | – |
| CN(C)C(=S)SSC(=S)N(C)C | – | 3.07 µM (active) |
| CCOC(=O)CC(SP(=S)(OC)OC)C(=O)OCC (stereo not given) | inactive | – |
| Cc1c(F)c(F)c(COC(=O)C2C(/C=C(\Cl)C(F)(F)F)C2(C)C)c(F)c1F (stereo not given) | inactive | – |
| CC(C)Oc1cc(-n2nc(C(C)(C)C)oc2=O)c(Cl)cc1Cl | inactive | – |
| COP(N)(=O)SC (stereo not given) | inactive | – |
| CC(Oc1ccc(Cl)cc1Cl)C(=O)O (stereo not given) | inactive | – |
| CNC(=S)S | inactive | – |
| Oc1ccccc1-c1ccccc1 | inactive | – |
| O=C(O)c1nc(Cl)ccc1Cl | inactive | – |
| CC(C)(C)c1ccc(CSc2cnn(C(C)(C)C)c(=O)c2Cl)cc1 | inactive | – |
| C=CC1(C)OC(=O)N(c2cc(Cl)cc(Cl)c2)C1=O (stereo not given) | inactive | – |
| CON(C)C(=O)Nc1ccc(Cl)c(Cl)c1 | inactive | – |
| CCOP(=S)(OCC)SCn1c(=O)oc2cc(Cl)ccc21 | inactive | – |
| CC1=C(C(=O)Nc2ccccc2)SCCO1 | inactive | – |

| Structure (SMILES) | outcome | AC50 |
| --- | --- | --- |
| N#Cc1nn(-c2c(Cl)cc(C(F)(F)F)cc2Cl)c(N)c1S(=O)C(F)(F)F (stereo not given) | inactive | – |
| Cc1cc(Cl)ccc1OCC(=O)O | inactive | – |
| CCOc1cc(Oc2ccc(C(F)(F)F)cc2Cl)ccc1[N+](=O)[O-] | inactive | – |
| N#CC(CCc1ccc(Cl)cc1)(Cn1cncn1)c1ccccc1 (stereo not given) | inactive | – |
| Fc1ccc(Oc2ccnc3cc(Cl)cc(Cl)c23)cc1 | inactive | – |
| CCCC1COC(Cn2cncn2)(c2ccc(Cl)cc2Cl)O1 (stereo not given) | inactive | – |
| COC(=O)c1ccccc1C(=O)OC | inactive | – |
| COC(=O)C=C(C)OP(=O)(OC)OC | inactive | – |
| CCCCC(CC)COC(=O)c1ccccc1C(=O)OCC(CC)CCCC (stereo not given) | inactive | – |
| OC(c1ccc(Cl)cc1)(c1cncnc1)c1ccccc1Cl (stereo not given) | inactive | – |
| COC(=O)C(C)Oc1ccc(Oc2ccc(Cl)cc2Cl)cc1 (stereo not given) | inactive | – |
| O=C(O)COc1nc(Cl)c(Cl)cc1Cl | inactive | – |
| C=CCC1=C(C)[C@@H](OC(=O)[C@@H]2[C@@H](C=C(C)C)C2(C)C)CC1=O | inactive | – |
| COc1nc(NC(C)C)nc(NC(C)C)n1 | inactive | – |
| C=CCC1=C(C)C(OC(=O)C2C(C=C(C)C)C2(C)C)CC1=O (stereo not given) | inactive | – |
| Cc1ccc(-c2c(Cl)nc(C#N)n2S(=O)(=O)N(C)C)cc1 | inactive | – |
| CCc1nn(C)c(C(=O)NCc2ccc(C(C)(C)C)cc2)c1Cl | – | 9.39 µM (active) |
| CCCCNC(=O)OCC#CI | inactive | – |
| COP(=S)(OC)Oc1nc(Cl)c(Cl)cc1Cl | inactive | – |
| CCCCNC(=O)n1c(NC(=O)OC)nc2ccccc21 | inactive | – |
